# The entries come from a sample that favours the strongest signals as a whole.
# How the values were obtained:
# Test in all cases: glycan array binding signal (z-score within array); higher = stronger binding
# Conditions in all cases: glycan notation: IUPAC condensed, linker removed
# [1] = target: Fuc(a1-2)Gal(b1-4)[Fuc(a1-3)]GalNAc(b1-3)Gal(b1-4)[Fuc(a1-3)]GlcNAc
# In short: (§1)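 Glycan array data came from 3228 arrays in the Consortium for Functional Glycomics database, and only arrays with an available protein sequence were kept. Glycan names were put into IUPAC-condensed notation, and columns mapping to the same glycan were averaged. The binding signal is a within-array Z-score, averaged across arrays of one protein sequence run at different concentrations or buffers and across linkers. A negative Z-score can be read as non-binding.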
# [2] = target: Fuc(a1-2)Gal(b1-4)[Fuc(a1-3)]GlcNAc
# In short: as §1
# [3] = target: Gal(a1-3)Gal(b1-3)Glc
# In short: as §1
# [4] = target: Gal(b1-3)[Neu5Ac(a2-6)]GalNAc
# In short: as §1
# [5] = target: Gal(b1-4)GlcNAc(b1-3)Gal(b1-4)Glc
# In short: as §1
# [6] = target: Gal4S(b1-4)GlcNAc
# In short: as §1
# [7] = target: Glc(a1-4)Glc
# In short: as §1
# [8] = target: GlcNAc(b1-3)Gal(b1-4)GlcNAc(b1-3)Gal(b1-4)GlcNAc
# In short: as §1
# [9] = target: GlcNAc(b1-3)[GlcNAc(b1-6)]GlcNAc
# In short: as §1
# [10] = target: Man(a1-2)Man(a1-2)Man(a1-6)[Man(a1-3)]Man
# In short: as §1
# [11] = target: Man(a1-2)Man(a1-3)Man
# In short: as §1
# [12] = target: Neu5Ac(a2-3)Gal(b1-3)[Fuc(a1-4)]GlcNAc(b1-3)Gal(b1-4)[Fuc(a1-3)]GlcNAc
# In short: as §1
# [13] = target: Neu5Ac(a2-3)Gal(b1-4)GlcNAc6S
# In short: as §1
# [14] = target: Neu5Ac(a2-3)Gal(b1-4)[Fuc(a1-3)]GlcNAc(b1-3)Gal(b1-4)[Fuc(a1-3)]GlcNAc(b1-3)Gal(b1-4)[Fuc(a1-3)]GlcNAc
# In short: as §1
# [15] = target: Neu5Ac(a2-6)GalNAc
# In short: as §1
# [16] = target: Neu5Ac9Ac(a2-6)Gal(b1-4)GlcNAc
# In short: as §1
# [17] = target: Fuc(a1-2)Gal(b1-4)GlcNAc6S
# In short: as §1
# [18] = target: Fuc(a1-2)Gal(b1-4)[Fuc(a1-3)]GalNAc(b1-3)Gal(b1-4)[Fuc(a1-3)]GlcNAc(b1-3)Gal(b1-4)[Fuc(a1-3)]GalNAc
# In short: as §1
# [19] = target: Fuc(a1-2)[GalNAc(a1-3)]Gal(b1-4)GlcNAc
# In short: as §1
# [20] = target: Gal(a1-3)Gal(b1-4)GlcNAc
# In short: as §1
# [21] = target: Gal(b1-4)GalNAc(b1-3)[Fuc(a1-2)]Gal(b1-4)GlcNAc
# In short: as §1
# [22] = target: Gal(b1-4)GlcNAc(b1-6)GalNAc
# In short: as §1
# [23] = target: Gal3S(b1-4)GlcNAc
# In short: as §1
# [24] = target: Gal3S(b1-4)GlcNAc6S
# In short: as §1
# [25] = target: Neu5Ac(a2-3)Gal
# In short: as §1
# [26] = target: Neu5Ac(a2-3)Gal(b1-4)[Fuc(a1-3)]GlcNAc6S
# In short: as §1
# [27] = target: Neu5Ac(a2-8)Neu5Ac(a2-8)Neu5Ac(a2-3)Gal(b1-4)Glc
# In short: as §1
binder,measurement,setting,value
7WC (Trifolium repens) (protein) MGTITSYAVVFDAGSTGSRVHVYHFDQNLDLLHIGKDVEFYNKIQPGLSAYADNPEQAAKSLIPLLEQAENVVPEDFHSKTPIRLGATAGLRLLDGDASERILQAVRDMLNNKSTFNVQPDAVSIIDGTQEGSYLWVTINYVLGNLGKRFTNTVGVIDLGGGSVQMAYAVSKKTARNAPKVTDGEDPYIKKIVLKGKPYDLYVHSYLHFGREASRAEILKVTHGSASPCILAGFDGIYTYSGEEFKASAPTSGANFDKCKKIIQKALKLDYPCPYQNCTFGGIWNGGGGSGQKKLFAASSFFYLPQDVGMVDPNKSNLKLRPVDLENKAKIVCTLNVEDVKSAYPLLEKFNIVPYACMDLIYQYELLVDGFGLDPLQEITAGEKIEYQEALVDAAWALGNAVEAVLLLPKFERLMYFVVEHHHHHH,glycan array binding signal (z-score),[1],-0.347
same,glycan array binding signal (z-score),[2],-0.391
same,glycan array binding signal (z-score),[3],-0.298
same,glycan array binding signal (z-score),[4],-0.464
same,glycan array binding signal (z-score),[5],-0.215
same,glycan array binding signal (z-score),[6],-0.335
same,glycan array binding signal (z-score),[7],2.65
same,glycan array binding signal (z-score),[8],-0.327
same,glycan array binding signal (z-score),[9],0.685
same,glycan array binding signal (z-score),[10],9.79
same,glycan array binding signal (z-score),[11],-0.261
same,glycan array binding signal (z-score),[12],4.17
same,glycan array binding signal (z-score),[13],-0.474
same,glycan array binding signal (z-score),[14],2.57
same,glycan array binding signal (z-score),[15],-0.153
same,glycan array binding signal (z-score),[16],-0.491
STA (Solanum tuberosum) (protein) NASAPLPYPQCGLKKGGGKCIKTGECCSIWGWCGTTSDYCAPGYCQKQCPGPYPQGRCGWQANGKSCPTGTGQCCSNAGWCGTTSDYCAPNNCQSQCKLPPPPPSPPPPPPSPPPPSPPPPPPSPPPPSPSPPPPPPSPPPPSPPPPSPPPPSPPPPPSPSPPPPPPSPPPPPPPLPYPQCGMKKGGGKCIKTGECCSIWGWCGTTSKYCSPGYCQMQCPDPYPEGRCGWQANGKSCPTGTGQCCSNAGWCGTTSAYCAPVNCQAQCNTTTLTSPIKNRMRGIESFMLNVV,glycan array binding signal (z-score),[17],0.551
same,glycan array binding signal (z-score),[18],-0.504
same,glycan array binding signal (z-score),[19],2.86
same,glycan array binding signal (z-score),[20],3.27
same,glycan array binding signal (z-score),[21],0.033
same,glycan array binding signal (z-score),[22],2.69
same,glycan array binding signal (z-score),[23],2.55
same,glycan array binding signal (z-score),[24],2.58
same,glycan array binding signal (z-score),[6],3.08
same,glycan array binding signal (z-score),[9],-0.269
same,glycan array binding signal (z-score),[10],-0.506
same,glycan array binding signal (z-score),[25],-0.507
same,glycan array binding signal (z-score),[13],3.23
same,glycan array binding signal (z-score),[26],-0.49
same,glycan array binding signal (z-score),[27],-0.5
same,glycan array binding signal (z-score),[16],-0.498
